Screening results from PubChem BioAssay.
This is a sample that favours compounds with a hit; in the whole collection about 11% have one here.
AMA1-RON2 inh = AMA1-RON2 (P. falciparum) interaction inhibition; 360,000 tested, 0.2% active; Potency, µM (series often up to 58.2 µM), for inactives: top-dose activity change, negative = inhibition, actives largely listed as inhibitors; AID 720542; AlphaScreen AMA1-biotinylated RON2 peptide binding;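 note: 0% = vehicle wells and -100% = peptide control; nearly all actives have a fitted effect of over 45% in size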
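AMA1 (3D7) with his tag at 25 nM final met compounds first, then biotinylated RON2 peptide at 25 nM; detection used donor plus acceptor beads, 10 µg/mL apiece, read by AlphaScreen after 30 min at room temperature.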
Pf growth 96h = P. falciparum growth inhibition at 96 hour, primary screen for plastid delayed-death inhibitors | P. falciparum luciferase reporter growth, 96 h | Potency, µM (series often up to 28.7 µM), for the others: at the highest dose activity change, negative = inhibition, actives largely listed as inhibitors | 320,000 tested, 6.9% active
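Infected RBCs, 2% Hct / 0.05% parasitemia final; luciferase-reporter P. falciparum; cpd 96 h, 37 C, 5% CO2; luciferase detection reagent; luminescence.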
HCV inh = HCV inhibition; AID 651820; Huh7.5.1 HCVcc-Cre infection, luciferase reporter, 44 h; Potency, µM (series often up to 41.8 µM), for the others: top-dose activity change, negative = inhibition, hits mostly inhibitors; 340,000 tested, 3.4% active
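Infectious HCV cell culture screen: compound-treated cells (1,000/well, pre-plated 4 h) are infected with HCVcc-Cre at roughly 0.5 moi and grown 44 h. Infection is quantified by luciferase signal after 15 min substrate incubation at room temperature.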
Pf growth 48h = P. falciparum growth inhibition at 48 hours (one generation). P. falciparum luciferase growth in erythrocytes, 48 h. Potency, µM (series often up to 28.7 µM), for the others: at the highest dose activity change, negative = inhibition, actives largely listed as inhibitors. 310,000 tested, 5.9% active
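Luciferase-expressing P. falciparum in infected erythrocytes (2% hematocrit, 0.1% parasitemia final) in RPMI 1640/0.5% Albumax were exposed to compound for 48 hours at 37 C, 5% CO2; growth read as luminescence.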
An asterisk follows results filed as active; [ ] = another dose, or the depositor's remark. Calls come from the whole dose curve; as a rule, active = well fitted curve in the direction sought with a large enough effect; inconclusive = small, poorly fitted or top-dose-only effect, or another doubt; inactive = no such curve, though single readings can be large; an effect the other way counts as inactive or inconclusive. Unless noted, % is set by controls: 0 for no effect and ±100 for the full control effect; potency is the fitted concentration of half-maximal effect.

For CCOc1cccc2cc(C(=O)NCc3ccc(C)cc3)c(=N)oc12 the results were AMA1-RON2 inh -6%, Pf growth 96h -18%, HCV inh 14% and Pf growth 48h -1%.
CCC/C=C1/CCCOC(C(=O)NCc2ccccc2)(C(F)(F)F)C1 (stereo unspecified) was read as AMA1-RON2 inh 25% and HCV inh 0.89µM*.
`Cc1ccc(C(=O)Nc2ccc(S(=O)(=O)NC3=NCCCCC3)cc2)c(C)c1` gave AMA1-RON2 inh -5%, Pf growth 96h inconclusive, HCV inh inconclusive and Pf growth 48h 39%.
`CCOC(=O)C1CCN(C(=O)CN(c2ccc(OC)cc2)S(=O)(=O)c2c(C)nn(C)c2C)CC1` gave AMA1-RON2 inh 10%, Pf growth 96h 7.4µM* and HCV inh 22%.
For CCN1C(=O)[C@@H]2[C@@H](c3ccc(-c4ccc(C(C)=O)cc4)c(OC)c3)N3CCC[C@@]3(C(=O)OC)[C@@H]2C1=O the results were AMA1-RON2 inh -17%, Pf growth 96h 6.6µM*, HCV inh -6% and Pf growth 48h 10µM*.
For Cc1cc2oc3c(c(=O)c2cc1C)C(c1cccc(Br)c1)N(Cc1ccco1)C3=O (stereo unspecified) the results were AMA1-RON2 inh -1%, Pf growth 96h inconclusive, HCV inh 9% and Pf growth 48h inconclusive.
Screening CCOc1ccccc1C(=O)Nc1cccc2ccccc12 returned AMA1-RON2 inh 8%, Pf growth 96h 80%, HCV inh inconclusive and Pf growth 48h -8%.
Screening O=C1CC(SC(=Nc2ccccc2)Nc2ccccc2)C(=O)N1c1cccc2ccccc12 (stereo unspecified) returned AMA1-RON2 inh -3%, Pf growth 96h inconclusive, HCV inh 11% and Pf growth 48h inconclusive.
`COc1ccc2cc(/C(C)=N/NC(=S)Nc3cc(S(=O)(=O)N4CCOCC4)ccc3N3CCOCC3)ccc2c1` gave Pf growth 96h inconclusive and Pf growth 48h 1.5µM*.
For COCC(O)Cn1ccnc1[N+](=O)[O-] (stereo unspecified) the results were AMA1-RON2 inh -13%.
For CCOC(=O)CNC(=O)CSc1ncnc2c1cnn2-c1ccccc1 the results were AMA1-RON2 inh -6%, Pf growth 96h -3%, HCV inh 4% and Pf growth 48h 13%.
`O=C(Nc1ccc(C(=O)N2CCCC2)cc1)Nc1ccc(Cl)cc1Cl` gave AMA1-RON2 inh 16%, Pf growth 96h -5%, HCV inh inconclusive and Pf growth 48h 16%.
CC(C)NC(=O)c1ccc(COc2ccc(C(C)(C)C)cc2)o1 was read as AMA1-RON2 inh 0%, Pf growth 96h inconclusive, HCV inh inconclusive and Pf growth 48h -15%[0.00184 µM].
`Cc1ccc(NC(=O)CCCCCC2NC(=O)NC2C)cc1` (stereo unspecified) gave AMA1-RON2 inh 0.21µM*, HCV inh 7% and Pf growth 48h -15%.
Screening CN(C)S(=O)(=O)c1cccc(CSCc2cccc(S(=O)(=O)N(C)C)c2)c1 returned AMA1-RON2 inh -3%, Pf growth 96h -7%, HCV inh 2.2µM* and Pf growth 48h -5%.
For COc1ccc(C(=O)N/N=C/C2CC=CCC2)cc1OC (stereo unspecified) the results were AMA1-RON2 inh 72%, Pf growth 96h -26%, HCV inh 16% and Pf growth 48h 2%.
For COc1ccc(C(=O)Nc2ccc(C(=O)OCC(=O)c3ccccc3)cc2)cc1 the results were AMA1-RON2 inh 15%, Pf growth 96h -10%, HCV inh 13% and Pf growth 48h 10%.
COCCNC(=O)C(c1ccncc1)N(Cc1ccccc1)C(=O)Cn1nnc2ccccc21 (stereo unspecified) was read as AMA1-RON2 inh 14%, Pf growth 96h inconclusive, HCV inh 8% and Pf growth 48h 144%.
CCn1ccnc1CNCc1ccc(OCC(O)CN(C)Cc2ccccc2)cc1 (stereo unspecified) was read as AMA1-RON2 inh 81%, Pf growth 96h 162%, HCV inh -24% and Pf growth 48h inconclusive.
`O=C(Nc1ccc(O)cc1)/C(=C\c1cccs1)NC(=O)c1ccccc1` gave AMA1-RON2 inh -9%, Pf growth 96h 36%, HCV inh 1% and Pf growth 48h -8%.
`Cc1c(Cl)ccc(S(=O)(=O)NCCN2CCOCC2)c1Cl` gave AMA1-RON2 inh 0%, Pf growth 96h -3%, HCV inh -25% and Pf growth 48h 0.13µM*.
For Cc1ccc(NC(=O)c2ccc(OC(F)(F)F)cc2)cc1S(=O)(=O)N(C)C the results were AMA1-RON2 inh -9%, Pf growth 96h inconclusive, HCV inh 3.2µM* and Pf growth 48h -29%.
For COc1ccccc1C(=O)N1CCC(N2CCN(c3ccccc3)CC2)CC1 the results were AMA1-RON2 inh 9%, Pf growth 96h inconclusive, HCV inh 1% and Pf growth 48h inconclusive.
For COC(=O)c1nn(-c2ccccc2)c(=O)cc1O the results were AMA1-RON2 inh 9%, Pf growth 96h 31%, HCV inh 11% and Pf growth 48h 443%.
`O=C(C1CC1)N1CCc2cc(Br)cc(S(=O)(=O)N3CCOCC3)c21` gave AMA1-RON2 inh 2%, Pf growth 96h 37%, HCV inh -13% and Pf growth 48h 5.2µM*.
For COc1ccc(OCC(=O)NCCCCCCNC(=O)COc2ccc(OC)cc2)cc1 the results were AMA1-RON2 inh 0%, Pf growth 96h 2.9µM*, HCV inh 12% and Pf growth 48h -14%.
O=C(CS(=O)c1ccc(F)cc1)N1CCOCC1 (stereo unspecified) was read as AMA1-RON2 inh -7%, Pf growth 96h 9%, HCV inh 5% and Pf growth 48h -5%[0.00184 µM].
For CCCCN(C)C(=O)c1cc2c(Cl)nc3ccccc3c2s1 the results were AMA1-RON2 inh -12%, Pf growth 96h 34%, HCV inh -1% and Pf growth 48h -10%.
`CC(C)(C)c1ccc(C(=O)Nc2ccc(NC(=O)c3ccco3)cc2)cc1` gave AMA1-RON2 inh -5%, Pf growth 96h 10µM*, HCV inh inconclusive and Pf growth 48h inconclusive.
Screening CCCOC1CCCN(C(=O)CCc2nnc(-c3ccc4c(c3)OCO4)o2)C1 (stereo unspecified) returned AMA1-RON2 inh -10%, Pf growth 96h 13µM*, HCV inh -5% and Pf growth 48h 15%.
Screening COc1ccc(-c2ccc(C(=O)Nc3cccc(NS(C)(=O)=O)c3)c3occc23)c(C)c1 returned AMA1-RON2 inh -22%.
Screening CC(C)(C)c1ccc(-c2nc(C#N)c(NCCCn3ccnc3)o2)cc1 returned AMA1-RON2 inh 8%, Pf growth 96h 8.3µM*, HCV inh 0% and Pf growth 48h inconclusive.
For Cc1cccc2c1N(C(=O)CN1C(=O)c3ccccc3C1=O)C(C)(C)c1ssc(=S)c1-2 the results were AMA1-RON2 inh -27%, Pf growth 96h 31%, HCV inh -20% and Pf growth 48h inconclusive.
CCOC(=O)Cc1cc(-c2ccc(O)cc2)nc2ccc3ccccc3c12 was read as AMA1-RON2 inh 0%, Pf growth 96h 12µM*, HCV inh inconclusive and Pf growth 48h inconclusive.
